Compound activity as filed in PubChem.
This is a sample that favours compounds with a hit; in the whole collection about 3.7% have one here.
RE007 growth inh – less growth of the S. pombe RE007 Vpr strain | S. pombe RE007 Vpr strain, BacTiter-Glo ATP luminescence, 24 h | Potency, µM (titrated, usually from 92.2 µM), actives largely listed as inhibitors | 360,000 tested, 0.21% active; active = well fitted falling curve with a large enough effect; inconclusive = small, poorly fitted or top-dose-only effect; inactive = no such curve, though single readings can be large or run the other way; also: nearly all actives have a fitted effect of over 50% in size
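Fission yeast strain RE007, carrying one chromosomally integrated HIV-1 vpr copy, was seeded at OD 0.01 in PMG+AL medium with 23 nL pinned compound. After 24 h at 30 °C and 99% humidity, viability was read by BacTiter-Glo luminescence.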
FMDV inh – blocks foot and mouth disease virus; FMDV antiviral cell-based qHTS; 410,000 tested, 1.2% active; AID 1159524; Potency, µM (series often up to 57.9 µM), most hits filed as inhibitors; calls by dose curve; tested in HEK293T cells; also: read-out not given here; nearly all actives have a fitted effect of over 45% in size
Sm TGR block – S. mansoni TGR enzyme inhibition; Q962Y6; purified TGR, DTNB reduction, TNB absorbance 405 nm; Potency, µM (top dose mostly 114 µM), actives largely listed as inhibitors; 360,000 tested, 3% active; AID 485364; also: nearly all actives have a fitted effect of over 60% in size
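Kinetic colorimetric format: TGR-catalysed, NADPH-driven DTNB reduction monitored via TNB absorbance. Enzyme dispensed at 20 nM; compound exposure 15 min at room temperature before reaction start.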
Tb PYK inh – blocks Trypanosoma brucei pyruvate kinase | TbPYK enzyme, Kinase-Glo Plus ATP luminescence, 45 min | Potency, µM (doses to about 76.8 µM), most hits filed as inhibitors | 410,000 tested, 0.12% active | AID 624173; also: nearly all actives have a fitted effect of over 50% in size
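Activity of T. brucei pyruvate kinase was followed by Kinase-Glo Plus luminescence after the enzyme reacted 45 min at room temperature with 130 uM ADP (final) and substrate. Test compounds were added before ADP at multiple concentrations.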
A number is an active result; . = inactive; ? = inconclusive; / = not tested or not shown; [ ] = another dose, or the depositor's remark. Unless noted, calls follow the shape of the dose curve; as a rule, active = well fitted curve in the direction sought with a large enough effect; inconclusive = small, poorly fitted or top-dose-only effect, or another doubt; inactive = no such curve, though single readings can be large; an effect the other way counts as inactive or inconclusive.

SMILES	RE007 growth inh	FMDV inh	Sm TGR block	Tb PYK inh
CCOc1ccc(/C=C2\CCC(C3CCCC3)C2=O)cc1OC (centres undefined)	.	.	.	.
COc1ccc(OC)c(S(=O)(=O)NCc2ccc3c(c2)CCN3C(=O)c2cccc(C)c2)c1	/	.	.	.
Cc1cccc(NC(=O)C2C3C=CC(O3)C2C(=O)O)c1C (centres undefined)	.	.	44.7µM	.
O=c1[nH]c(=O)n(-c2ccccc2F)c(O)c1/C=C1\C=Nc2ccccc21	/	?	.	.
Cc1ccc(-c2csc(NC(=O)c3cccc(S(=O)(=O)N4CCN(C)CC4)c3)n2)cc1	.	12.6µM	.	.
COC(=O)c1c(C)oc(C)c1S(=O)(=O)N1CCCCC1	.	.	40µM	.
Cc1cc(C)nc(SCC(=O)NCc2ccco2)n1	.	.	56µM	.
CCCS(=O)(=O)c1c(S(=O)(=O)CCC)c2c(N)cccn2c1C(=O)OC	.	.	/	.
CC(C)(CNC(=O)c1cnn(-c2nccc(-c3cccs3)n2)c1C1CC1)N1CCOCC1	/	.	/	/
O=C(O)c1ccc(Nc2nc3ccccc3n3cnnc23)cc1	/	.	.	.
COc1cccc2oc3cc(C#Cc4ccccn4)ccc3c(=O)c12	.	.	7.94µM	.
COc1ccccc1N1CCN(CC(=O)c2ccc(F)cc2)CC1	.	.	22µM	.
O=C(CN1C(=O)CSc2ccc(S(=O)(=O)N3CCCC3)cc21)Nc1cccc(Cl)c1	/	.	.	.
Cc1ccc(NC(=O)CN2CCN(C(=O)c3ccco3)CC2)cc1	.	.	.	.
COc1ccc(Cn2c(SCc3ccc(C)cc3)nc3cc(OC)c(OC)cc3c2=N)cc1Cl	.	35µM	.	.
CO[C@H]1[C@H](NC(=O)c2ccsc2)c2ccccc2C12CCN(Cc1ccc3c(c1)OCO3)CC2	/	.	/	/
O=C(O)CCc1ccc(-c2cccs2)n1NC(=O)c1ccc(O)cc1	.	.	.	.
CCOC(=O)N1CCN(c2nc(CN3CCCCC3CCO)nc3c(C)cccc23)CC1 (centres undefined)	/	.	/	/
CCN(CC)C(=O)CSc1nc(-c2ccc(C)cc2)nc2c1Cc1c(CO)cnc(C)c1O2	/	?	20µM	.
O=C(CSc1n[nH]c(=O)n1C1CC1)Nc1cc(Cl)ccc1Oc1ccccc1	.	14µM	.	.
Brc1ccc(C2Nc3cccc4cccc(c34)N2)cc1	.	.	/	.
Cc1cccc(Cn2c(=O)n(CCCC(=O)NCc3ccccc3Cl)c(=O)c3ccccc32)c1	/	.	.	.
COc1ccc(C(=O)C(=O)N2CCN(c3ccc(C)cc3)CC2)cc1OC	.	.	/	/
CCOC(=O)c1sc(=S)n(-c2ccc(OC)cc2)c1C	.	.	.	.
Cc1nc(N2CCN(Cc3ccccc3)CC2)nc2c1C(=O)CC(C)C2 (centres undefined)	.	?	.	.
SMILES	RE007 growth inh	FMDV inh	Sm TGR block	Tb PYK inh
O=P(O)(O)C(O)(Cc1cnc2ccccn12)P(=O)(O)O	/	/	/	.
Cc1ccc(N(CC(=O)NCC2CCCO2)C(=O)CCC(=O)Nc2ccccn2)cc1C (centres undefined)	.	.	79µM	.
CCc1ccc(-c2nc(CSCC(=O)NCc3ccco3)c(C)o2)cc1	.	.	28µM	.
O=C(Nc1ccccc1F)Nc1cccc2ccc(O)cc12	/	.	31.6µM	.
CC(SCc1ccccc1)C(=O)N/N=C/c1ccc(OCC(=O)NCc2ccco2)cc1 (centres undefined)	.	12.6µM	.	.
CCC1(CC)NC(=O)N(CC(=O)NC(=O)NCc2ccccc2)C1=O	.	.	22µM	.
C/C=C\C=C/C(=O)Nc1cccc(C2=NOC3(C2)C[C@@H](C(N)=O)N(C(=O)c2ccc(Cl)cc2)C3)c1 (some centres undefined)	.	.	3.16µM	.
O=C(CSc1nc2c([nH]c3ccccc32)c(=O)n1-c1ccccc1)c1ccc(Cl)cc1	/	.	.	.
CN(C)C(=O)c1nc2ccccc2s1	.	.	.	.
C/C=C\C=C/C(=O)Nc1cccc(C2=NOC3(C2)C[C@H](C(N)=O)N(C(=O)Cc2ccc([N+](=O)[O-])cc2)C3)c1 (some centres undefined)	.	.	1.1µM	?
Cn1c(NCC(O)c2ccccc2)nc2c1c(=O)n(Cc1ccc(Cl)c(Cl)c1)c(=O)n2C (centres undefined)	.	14µM	/	.
Cc1cccc(C(=O)n2nc(C)c(S(=O)(=O)N3CCOCC3)c2C)c1	/	.	.	.
CCCCCc1c(-c2cccc(F)c2)ncn1CCc1ccccc1OC	?	22µM	/	.
O=C(CSc1cccc2cccnc12)NCc1ccco1	.	.	45µM	.
COc1cccc(Cn2c(=O)cnc3cnc(N4CCOCC4)nc32)c1	/	.	/	.
O=C(N/N=C\C=C\c1ccco1)c1cncc(Br)c1	.	.	18µM	.
CCNc1ncc2nc(-c3ccc(OC)cc3)c(=O)n(C)c2n1	/	.	/	/
COC1=CC(=O)C(O)=C/C1=C\C=C\c1ccccc1	/	40µM	/	/
CN(C)S(=O)(=O)c1ccc(Nc2nc(C3CC3)nc3c2nnn3Cc2ccccc2Cl)cc1	.	5µM	.	.
CCC(=O)Nc1cccc(NC(=S)NC(=O)c2cccs2)c1	.	.	25.1µM	.
Cn1c(NN=O)nc2ccccc21	.	.	.	.
CCCC(NC(C)C(=O)N1C(C(=O)O)CC2CCCCC21)C(=O)OCC (centres undefined)	/	.	/	/
O=C(O)c1ccc(Nc2nc3c(s2)CCCC3)cc1	.	10µM	/	.
CC(=O)Nc1ccccc1-c1nc(CNC(=O)c2ccc(-c3ccccc3F)cc2)c(C)o1	/	.	/	/
CCc1ccc(-c2nc(CN3CCC(C(=O)N4CCN(c5ccccn5)CC4)CC3)c(C)o2)cc1	.[3.69 µM]	25µM	.	/
SMILES	RE007 growth inh	FMDV inh	Sm TGR block	Tb PYK inh
COc1ccccc1-c1c(C)nn2c(N3CCCCCC3)cc(C)nc12	.	28µM	.	.
CCCCCc1nc2c(c(=O)c3ccccc3n2C)c(=O)n1C1CCCCCC1	.	31.6µM	.	.
CS/C(=C\[N+](=O)[O-])Nc1ccc(OC(F)(F)F)cc1	.	.	0.28µM	.
Cc1ccnc(NC(=O)CCC(=O)c2cccs2)c1	?	14µM	?	.
COCCn1c(SCC(=O)c2ccc3c(c2)OCCO3)nnc1-c1ccoc1C	.	.	28µM	.
CC(O)CN1C(=O)C(CC(=O)Nc2ccc(Cl)cc2)SC1=Nc1ccccc1 (centres undefined)	?	?	18µM	.
O=C1OCCN1CCNCc1cn(-c2ccc(F)cc2)nc1-c1ccccc1Cl	.	.	?	.
Cc1nc2ncccn2c1-c1csc(NCc2ccco2)n1	.	35µM	.	.
Cn1c(N=Nc2ccccc2)nc2ccccc21	16µM	.	.	14µM
CCC(=O)[C@@H](C)[C@@H](O)[C@H](C)C[C@@H](C)C1OC(=O)C[C@@]2(O)CC=C(C)C(O2)C(C)=CCCC[C@H](O[C@H]2C[C@@H](OC(N)=O)[C@H](O)[C@@H](C)O2)C=C[C@H](C)C[C@H]1C (some centres undefined)	.	17.8µM	/	.
Oc1c(C(c2cccs2)N2CCN(c3ccccc3)CC2)ccc2cccnc12 (centres undefined)	/	/	0.71µM	/
O=C1CN(C(=O)COC(=O)/C=C/c2ccco2)c2ccccc2N1	.	.	?	.
